Hits are enriched below; roughly 9.8% of the tested compounds scored in any of these assays.
HPGD inh = qHTS Assay for Inhibitors of HPGD (15-Hydroxyprostaglandin Dehydrogenase); purified HPGD, NADH fluorescence kinetic, PGE2 substrate; actives 4.3% (n = 150,000); AID 894, 2007; 15-hydroxyprostaglandin dehydrogenase [NAD(+)] (Homo sapiens), P15428; Potency, µM, for inactives: at the highest dose activity change, negative = inhibition, actives largely listed as inhibitors; active = well fitted inhibition curve with a large enough effect, not every such curve was filed as active; inconclusive = small, poorly fitted or top-dose-only effect, or another doubt; inactive = no such curve, though single readings can be large or run the other way; also: potency is read from the fitted curve at half-maximal effect; % is scaled to controls: 0 for no effect and ±100 for the full control effect
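NADH formation kinetics: reaction with 30 uM PGE2 and 1 mM NAD+ (final), 20 nM enzyme, Tris-HCl pH 8 with Tween 20, after 15 min compound preincubation at room temperature. Fluorescence change, last versus first of five reads.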
HTT ATP protect = qHTS Multiplex Assay to Identify Dual Action Probes in a Cell Model of Huntington: Cytoprotection (ATP). PC12 HTT-Q103 induced, cytoprotection, ATP luminescence, 40 h. Potency, µM (highest dose often 56.4 µM), for the others: cytoprotection (ATP increase), most hits filed as activators. actives 0.14% (n = 230,000); also: potency is read from the fitted curve at half-maximal effect; % of control where 0% means no effect; nearly all actives have a fitted effect of over 45% in size
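PC12 cells stably carrying ecdysone-inducible Htt exon 1 (Q103)–GFP were induced with 100 nM tebufenozide (final) alongside library compounds in a dose series. Cytoprotection was scored as retained ATP by ATPlite luminescence.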
HTT aggregate = qHTS Multiplex Assay to Identify Dual Action Probes in a Cell Model of Huntington: Aggregate Formation (GFP); PC12 HttQ103-GFP aggregates, Acumen cytometry, 40 h; Potency, µM (highest dose often 46.1 µM), inactives show top-dose activity change, negative = inhibition, most hits filed as inhibitors; actives 1.1% (n = 220,000); AID 1688, 2009; also: potency is read from the fitted curve at half-maximal effect; % is scaled to controls: 0 for no effect and ±100 for the full control effect; nearly all actives have a fitted effect of over 60% in size
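Compounds (qHTS titration) were added to PC12 cells expressing an ecdysone-driven HTT exon 1 Q103–GFP fusion after induction with 100 nM tebufenozide. Aggregate formation was measured as GFP objects in cell lysates.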
ALDH1A1 block = qHTS Assay for Inhibitors of Aldehyde Dehydrogenase 1 (ALDH1A1); Aldehyde dehydrogenase 1A1 (Homo sapiens), P00352; Purified ALDH1A1, NADH fluorescence, propionaldehyde substrate; Potency, µM (top dose mostly 75.3 µM), inactives show top-dose activity, negative = inhibition, usual class: inhibitors; actives 7.3% (n = 220,000); AID 1030, 2008; active = well fitted inhibition curve with a large enough effect, not every such curve was filed as active; inconclusive = small, poorly fitted or top-dose-only effect, or another doubt; inactive = no such curve, though single readings can be large or run the other way;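 also: potency is read from the fitted curve at half-maximal effect; plate controls were no enzyme wells and a reference inhibitor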
KDM4E inh = qHTS Assay for Inhibitors of Human Jumonji Domain Containing 2E (JMJD2E); JMJD2E catalytic domain, FDH-coupled NADH fluorescence (FDH is formaldehyde dehydrogenase); Potency, µM (doses to about 57.1 µM), for inactives: top-dose activity change, negative = inhibition, usual class: inhibitors; actives 1.6% (n = 230,000); active = well fitted inhibition curve with a large enough effect, not every such curve was filed as active; inconclusive = small, poorly fitted or top-dose-only effect, or another doubt; inactive = no such curve, though single readings can be large or run the other way;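 also: potency is read from the fitted curve at half-maximal effect; 0% = wells with enzyme and -100% = buffer wells without enzyme; nearly all actives have a fitted effect of over 50% in size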
CBFb-RUNX1 inh = qHTS Assay for Compounds Blocking the Interaction Between CBF-beta and RUNX1 for the Treatment of Acute Myeloid Leukemia; Potency, µM (highest dose often 59.8 µM), for inactives: at the highest dose activity, negative = inhibition, most hits filed as inhibitors; Runt-related transcription factor 1 (Homo sapiens) + Core-binding factor subunit beta …; 230,000 tested, under 10 active; AlphaScreen CBFb-His/RUNX1-biotin binding, biochemical; also: % of control where 0% means no effect
Target sequence (Q01196 whole entry, looked up): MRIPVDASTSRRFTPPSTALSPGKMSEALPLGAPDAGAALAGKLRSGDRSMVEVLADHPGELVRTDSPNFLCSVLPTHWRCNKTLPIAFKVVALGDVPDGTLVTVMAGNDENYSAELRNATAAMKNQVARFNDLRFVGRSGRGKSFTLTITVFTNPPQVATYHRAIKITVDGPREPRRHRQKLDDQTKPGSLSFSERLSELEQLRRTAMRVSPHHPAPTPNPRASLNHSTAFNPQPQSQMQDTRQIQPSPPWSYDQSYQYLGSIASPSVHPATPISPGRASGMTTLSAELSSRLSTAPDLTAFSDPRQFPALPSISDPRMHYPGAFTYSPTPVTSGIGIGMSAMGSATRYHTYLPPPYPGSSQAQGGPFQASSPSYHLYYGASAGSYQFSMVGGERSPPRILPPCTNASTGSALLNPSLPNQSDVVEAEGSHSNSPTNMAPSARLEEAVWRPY
Target sequence (Q13951 whole entry, looked up): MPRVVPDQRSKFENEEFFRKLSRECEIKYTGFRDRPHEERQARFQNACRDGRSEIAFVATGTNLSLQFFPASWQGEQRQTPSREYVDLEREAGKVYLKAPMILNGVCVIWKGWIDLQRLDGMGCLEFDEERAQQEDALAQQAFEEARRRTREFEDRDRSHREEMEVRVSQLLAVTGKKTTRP
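Room-temperature protein-protein interaction test with 30 nM each of His-tagged CBF-beta and biotinylated RUNX1, 15 min with compound, then 90 min with nickel plus streptavidin beads. Signal read in AlphaScreen mode.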
* hit, by the source's call; ? = inconclusive; / = not tested or not shown; [ ] = remark or other dose. Unless noted, calls follow the shape of the dose curve; as a rule, active = well fitted curve in the direction sought with a large enough effect; inconclusive = small, poorly fitted or top-dose-only effect, or another doubt; inactive = no such curve, though single readings can be large; an effect the other way counts as inactive or inconclusive.

SMILES | HPGD inh | HTT ATP protect | HTT aggregate | ALDH1A1 block | KDM4E inh | CBFb-RUNX1 inh
C/C(=N\Nc1ccc(F)cc1F)c1ccc(N2CCOCC2)cc1 | / | 1%[10 µM] | 10% | 16µM* | ? | 7%
CCN1/C(=C/c2cc[n+](C)cc2)C=Cc2cc(C)ccc21 | -1% | -59%[10 µM] | 8.9µM* | ? | ? | -10%
COc1cccc(NC(=O)Cn2c(=O)n(CCC(=O)NCc3ccco3)c(=O)c3ccccc32)c1 | / | 3.2µM* | 21% | -1% | 4% | 0%
Nc1nnc(N2CCCCCC2)s1 | -12% | -23%[0.074 µM] | -1% | 4% | -12% | -14%
O=C1CNCCCN2CCN(CCCNCC(=O)Nc3ccc(cc3)S(=O)(=O)c3ccc(cc3)NC(=O)CNCCCN3CCN(CCCNCC(=O)Nc4ccc(cc4)S(=O)(=O)c4ccc(cc4)N1)CC3)CC2 | / | -2%[10 µM] | / | / | / | /
COCCn1nnnc1C(c1cccs1)N1CCCC(C)C1 (centres undefined) | / | / | / | 11µM* | 8% | 5%
O=C(/C=C/c1ccccc1)NC(=S)NNC(=O)c1cccnc1 | -20% | -6% | -22% | -8% | ? | -18%
C=CCc1ccccc1OCC(O)CNC (centres undefined) | -3% | 9% | 9% | 22µM* | 15% | 2%
Cc1cc(C)c2nc(N3CCC(C(=O)NCc4cccnc4)CC3)sc2c1 | / | -26% | -26% | 4% | -14% | 9%
O=[N+]([O-])c1ccc(O)c(NC(=S)Nc2ccccc2)c1 | ? | 6% | 9% | 22µM* | -8% | -5%
COC(=O)CCC(=O)N1CCCC(CNS(=O)(=O)c2ccc(OC)cc2)C1 (centres undefined) | / | 18%[10 µM] | 5%[9.22 µM] | 8.9µM* | 8% | 6%
c1ccc2c(c1)ncn2Cc1nnc2sc(-c3ccncc3)nn12 | 7.9µM* | -19%[10 µM] | -25% | 10µM* | 1% | 3%
CCCCn1c(SCC(=O)c2ccc(OC)cc2OC)nc2cc(S(N)(=O)=O)ccc21 | -7% | 30%[0.074 µM] | -6% | 7.1µM* | 1% | -12%
O=c1cc(CF)[nH]c(=S)[nH]1 | -13% | -14%[10 µM] | / | -13%[13.5 µM] | / | /
CCOc1ccc(NC(=O)C2CC(=O)N3CCCN=C3S2)cc1 (centres undefined) | 1% | -6% | 17% | 14µM* | 4% | -4%
O=C(COc1ccc(Cl)cc1Cl)NNC(=S)NCc1ccco1 | / | 30%[10 µM] | 19%[9.22 µM] | 2% | 26% | -13%
Cc1ccc(/C=C/C(=O)N2CCN(S(=O)(=O)c3cccs3)CC2)o1 | / | 15%[10 µM] | -33%[9.22 µM] | / | -18% | -3%
O=[N+]([O-])c1ccc(SCCO)nc1SCCO | / | 15%[10 µM] | -3%[9.22 µM] | ? | -3% | -7%
COc1cc(/C=C2/CCC/C(=C\c3cc(O)c(OC)c(Cl)c3)C2=O)cc(Cl)c1O | -25% | -96% | ? | 14µM* | 0% | -23%
CCOc1c(Br)ccc2c1sc1nc[nH]c(=O)c12 | / | 11%[10 µM] | 11µM* | 3% | -3% | 0%
COc1ccc(NC(=O)C(Cc2ccccc2)n2cccc2)c(OC)c1 (centres undefined) | / | -9%[10 µM] | -14%[9.22 µM] | / | 4% | -12%
Cc1cccc(NC(=O)CSc2nnc(-c3cc(C)n(-c4ccccc4)c3C)o2)c1C | -18% | -39%[10 µM] | -9% | ? | 4% | -2%
